Source: PubChem BioAssay (NCI)
The panel holds about 83,000 compounds, 20% with a hit somewhere; the sample as a whole holds those more often.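 Interpretation: 100, growth as untreated; towards 0, rising growth inhibition; 0, no net growth; 0 to -100, cell death. Compounds scoring below 10 were considered active.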 Unmarked numbers belong to inactive results. The source made the active and inactive calls.

Assays:
Test in all cases: NCI-60 one-dose screen, 48 h (100 = growth as untreated, 0 = no growth, -100 = all killed)
Details in all cases: 10 µM unless noted
NCI-H23 lung = tested on: NCI-H23 lung
NCI-H226 lung = tested on: NCI-H226 lung
NCI-H322M lung = tested on: NCI-H322M lung
HOP-62 NSCLC = tested on: HOP-62 NSCLC
NCI-H460 lung = tested on: NCI-H460 lung
HOP-92 NSCLC = tested on: HOP-92 NSCLC
NCI-H522 lung = tested on: NCI-H522 lung
A549/ATCC NSCLC = tested on: A549/ATCC NSCLC
786-0 renal = tested on: 786-0 renal
COLO 205 colon = tested on: COLO 205 colon
DU-145 prostate = tested on: DU-145 prostate
K-562 leukemia = tested on: K-562 leukemia
MALME-3M melanoma = tested on: MALME-3M melanoma
MDA-MB-231 breast = tested on: MDA-MB-231 breast
RXF 393 renal = tested on: RXF 393 renal
SF-268 CNS = tested on: SF-268 CNS
SF-295 CNS = tested on: SF-295 CNS
SF-539 CNS = tested on: SF-539 CNS
UACC-257 melanoma = tested on: UACC-257 melanoma
M14 melanoma = tested on: M14 melanoma

SMILES	growth (NCI-H23 lung) [%]	growth (NCI-H226 lung)	growth (NCI-H322M lung)	growth (HOP-62 NSCLC)	growth (NCI-H460 lung)	growth (HOP-92 NSCLC)	growth (NCI-H522 lung)	growth (A549/ATCC NSCLC) [%]	growth (786-0 renal)	growth (COLO 205 colon)	growth (DU-145 prostate)	growth (K-562 leukemia)	growth (MALME-3M melanoma)	growth (MDA-MB-231 breast)	growth (RXF 393 renal)	growth (SF-268 CNS)	growth (SF-295 CNS)	growth (SF-539 CNS)	growth (UACC-257 melanoma)	growth (M14 melanoma)
Cn1/c(=N/NC(N)=S)ccc2ccccc21	94.9	88.9%	82.4%	98.6%	108%	109%	88.9%	97.7	104%	114%	103%	46.4%	90.8%	87.7%	102%	91.8%	89.5%	97.8%	70%	86.4%
CCCCCCC/C=C/[C@H]1O[C@]2(O)C(=O)C=C3C[C@@H](O[C@@H]4O[C@H](CO)[C@@H](O)C(O)[C@@H]4O)C[C@@H]3[C@H]2C=C1C (stereo not given in full)	43.6	-20.8% (active)	54.3%	1.36% (active)	38.3%	11.8%	-57.6% (active)	59.8	-52.4% (active)	11.8%	20.6%	-5.09% (active)	1.95% (active)	-8.64% (active)	-80.3% (active)	21.8%	37.5%	-43.7% (active)	-7.54% (active)	-23.6% (active)
CC1(C)CC[C@]2(C(=O)NCC#CCN3CCOCC3)CC[C@]3(C)C(=CC[C@@H]4[C@@]5(C)Cc6c([nH]c7ccccc67)C(C)(C)[C@@H]5CC[C@]43C)[C@@H]2C1	95.9	95.1%	96.1%	98.1%	90.1%	79.8%	85.2%	72	92.7%	30.5%	103%	65.3%	95%	91.4%	98.6%	87.7%	79.7%	107%	47.5%	80.7%
C=CCn1c(SCC(=O)Nc2ccc(C(=O)/C=C/c3cc(OC)c(OC)c(OC)c3)cc2)nnc1-c1cc(-c2ccc(S(C)(=O)=O)cc2)nc2ccccc12	85.6	85.3%	93.5%	111%	97.2%	112%	86.5%	99.4	93.6%	111%	94.5%	50.5%	89.3%	77.7%	60.9%	86.9%	97.4%	86%	102%	88.8%
COc1ccc(/C(C)=N/NC(=O)CSc2nc3ccccc3c(=O)n2Cc2ccc(S(N)(=O)=O)cc2)c(OC)c1	101	93.9%	94.8%	100%	102%	112%	96%	102	105%	118%	108%	94.9%	102%	96.2%	102%	91.8%	98.7%	100%	107%	104%
Nc1nnc(C(=O)c2cnc3n(c2=O)CCCCC3)s1	96.7	92.4%	103%	101%	108%	98.4%	98%	102	101%	118%	103%	92.3%	101%	90.4%	104%	96.6%	101%	94.3%	101%	96.7%
C=C1C(=O)O[C@H]2[C@H]1CC/C(COC(=O)CCCc1c[nH]c3ccccc13)=C\CC[C@@]1(C)O[C@@H]21	65.9	76.7%	104%	89.8%	85.9%	44.6%	39.9%	72	14.2%	64.8%	49.6%	-9.04% (active)	86.4%	35.4%	32.7%	60.8%	82%	41.7%	64.1%	53.1%
C[C@H]1[C@H](C)CC[C@]2(CO)CC[C@]3(C)C(=CC[C@@H]4[C@@]5(C)CCCNC(C)(C)[C@@H]5CC[C@]43C)[C@H]12	36.1	-99% (active)	-17.9% (active)	-23.1% (active)	-83.3% (active)	-5.92% (active)	-77.8% (active)	12	-81% (active)	-78.3% (active)	-17.4% (active)	-49.1% (active)	-71.9% (active)	-54.8% (active)	-27.9% (active)	5.71% (active)	-64.6% (active)	-36.5% (active)	-36.9% (active)	-73.2% (active)
